± gives the standard deviation of the averaged measurements. About 5,400 targets were measured; listed, in parts, are those with the largest changes and a random draw of the rest.
Compound: Nc1nc2c(ncn2[C@@H]2O[C@H](COP(=O)(O)OP(=O)(O)OP(=O)(O)O)[C@@H](O)[C@H]2O)c(=O)[nH]1 [guanosine triphosphate]
Assay: NP40-soluble protein abundance relative to vehicle (solubility fold change) (ratio); higher = more soluble protein in presence of GTP
Outline: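 Crude Jurkat lysate, prepared by Dounce homogenisation, was exposed to eight concentrations from 0.1 to 10 mM for 10 min at room temperature and then 3 min at 37 °C. Solubilisation used 0.8% NP40 with benzonase for 60 min at 4 °C, followed by ultracentrifugation and TMT labelling of the supernatant for LC-MS/MS. After vsn normalisation of intensities, each value is the fold change against the detergent-processed vehicle within each replicate, across three independent experiments.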

CHMP7 (UniProt Q8WUX9)
NP40-soluble protein abundance (concentration: 0.1mM): 0.945 ± 0.058
NP40-soluble protein abundance (concentration: 0.5mM): 0.935 ± 0.087
NP40-soluble protein abundance (concentration: 1mM): 0.973 ± 0.085
NP40-soluble protein abundance (concentration: 2mM): 0.92 ± 0.11
NP40-soluble protein abundance (concentration: 4mM): 0.884 ± 0.074
NP40-soluble protein abundance (concentration: 6mM): 0.9 ± 0.045
NP40-soluble protein abundance (concentration: 8mM): 0.912 ± 0.1
NP40-soluble protein abundance (concentration: 10mM): 0.889 ± 0.084

GALNT2 (UniProt Q10471)
UniProt Q10471, sequence (Q10471 whole entry): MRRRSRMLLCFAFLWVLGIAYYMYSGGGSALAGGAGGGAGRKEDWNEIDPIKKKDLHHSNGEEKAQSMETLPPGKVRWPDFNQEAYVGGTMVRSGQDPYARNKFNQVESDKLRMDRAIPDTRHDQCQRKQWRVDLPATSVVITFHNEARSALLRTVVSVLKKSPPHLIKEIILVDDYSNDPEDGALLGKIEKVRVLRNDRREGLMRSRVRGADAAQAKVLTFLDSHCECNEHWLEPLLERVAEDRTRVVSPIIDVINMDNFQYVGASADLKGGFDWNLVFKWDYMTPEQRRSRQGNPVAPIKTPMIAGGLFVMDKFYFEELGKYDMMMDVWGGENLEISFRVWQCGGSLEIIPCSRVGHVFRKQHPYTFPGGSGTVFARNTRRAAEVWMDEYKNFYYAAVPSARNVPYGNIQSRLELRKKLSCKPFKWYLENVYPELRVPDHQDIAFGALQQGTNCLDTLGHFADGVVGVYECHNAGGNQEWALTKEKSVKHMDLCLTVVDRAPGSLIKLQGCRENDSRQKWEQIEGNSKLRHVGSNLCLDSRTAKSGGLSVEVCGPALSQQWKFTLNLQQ
NP40-soluble protein abundance (concentration: 0.1mM): 1.02 ± 0.025
NP40-soluble protein abundance (concentration: 0.5mM): 0.97 ± 0.021
NP40-soluble protein abundance (concentration: 1mM): 0.9568 ± 0.0034
NP40-soluble protein abundance (concentration: 2mM): 0.917 ± 0.014
NP40-soluble protein abundance (concentration: 4mM): 0.928 ± 0.022
NP40-soluble protein abundance (concentration: 6mM): 0.901 ± 0.012
NP40-soluble protein abundance (concentration: 8mM): 0.927 ± 0.046
NP40-soluble protein abundance (concentration: 10mM): 0.861 ± 0.052

UniProt Q86Y37|Q86Y37-4
UniProt Q86Y37, sequence (Q86Y37 whole entry): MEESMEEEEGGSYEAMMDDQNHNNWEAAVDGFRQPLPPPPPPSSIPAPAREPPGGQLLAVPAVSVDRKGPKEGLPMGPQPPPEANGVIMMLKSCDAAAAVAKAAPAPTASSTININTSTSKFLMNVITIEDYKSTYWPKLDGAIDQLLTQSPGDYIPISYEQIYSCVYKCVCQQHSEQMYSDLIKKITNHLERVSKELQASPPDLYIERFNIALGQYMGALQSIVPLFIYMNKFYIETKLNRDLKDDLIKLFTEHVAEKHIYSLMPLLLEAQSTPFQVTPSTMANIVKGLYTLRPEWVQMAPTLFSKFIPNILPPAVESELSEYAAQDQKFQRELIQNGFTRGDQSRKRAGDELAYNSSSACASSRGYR
NP40-soluble protein abundance (concentration: 0.1mM): 0.963 ± 0.063
NP40-soluble protein abundance (concentration: 0.5mM): 0.923 ± 0.074
NP40-soluble protein abundance (concentration: 1mM): 0.9527 ± 0.0029
NP40-soluble protein abundance (concentration: 2mM): 0.9274 ± 0.0067
NP40-soluble protein abundance (concentration: 4mM): 0.907 ± 0.091
NP40-soluble protein abundance (concentration: 6mM): 0.905 ± 0.048
NP40-soluble protein abundance (concentration: 8mM): 0.87 ± 0.057
NP40-soluble protein abundance (concentration: 10mM): 0.889 ± 0.054

UniProt Q14103-3|D6RF44|Q14103-4
NP40-soluble protein abundance (concentration: 0.1mM): 0.913 ± 0.097
NP40-soluble protein abundance (concentration: 0.5mM): 0.946 ± 0.094
NP40-soluble protein abundance (concentration: 1mM): 0.943 ± 0.085
NP40-soluble protein abundance (concentration: 2mM): 0.894 ± 0.1
NP40-soluble protein abundance (concentration: 4mM): 0.903 ± 0.1
NP40-soluble protein abundance (concentration: 6mM): 0.915 ± 0.084
NP40-soluble protein abundance (concentration: 8mM): 0.947 ± 0.11
NP40-soluble protein abundance (concentration: 10mM): 0.929 ± 0.11

UniProt Q86U86|Q86U86-8|Q86U86-2|Q86U86-4|Q86U86-5|Q86U86-7|Q86U86-9
UniProt Q86U86, sequence (Q86U86 whole entry): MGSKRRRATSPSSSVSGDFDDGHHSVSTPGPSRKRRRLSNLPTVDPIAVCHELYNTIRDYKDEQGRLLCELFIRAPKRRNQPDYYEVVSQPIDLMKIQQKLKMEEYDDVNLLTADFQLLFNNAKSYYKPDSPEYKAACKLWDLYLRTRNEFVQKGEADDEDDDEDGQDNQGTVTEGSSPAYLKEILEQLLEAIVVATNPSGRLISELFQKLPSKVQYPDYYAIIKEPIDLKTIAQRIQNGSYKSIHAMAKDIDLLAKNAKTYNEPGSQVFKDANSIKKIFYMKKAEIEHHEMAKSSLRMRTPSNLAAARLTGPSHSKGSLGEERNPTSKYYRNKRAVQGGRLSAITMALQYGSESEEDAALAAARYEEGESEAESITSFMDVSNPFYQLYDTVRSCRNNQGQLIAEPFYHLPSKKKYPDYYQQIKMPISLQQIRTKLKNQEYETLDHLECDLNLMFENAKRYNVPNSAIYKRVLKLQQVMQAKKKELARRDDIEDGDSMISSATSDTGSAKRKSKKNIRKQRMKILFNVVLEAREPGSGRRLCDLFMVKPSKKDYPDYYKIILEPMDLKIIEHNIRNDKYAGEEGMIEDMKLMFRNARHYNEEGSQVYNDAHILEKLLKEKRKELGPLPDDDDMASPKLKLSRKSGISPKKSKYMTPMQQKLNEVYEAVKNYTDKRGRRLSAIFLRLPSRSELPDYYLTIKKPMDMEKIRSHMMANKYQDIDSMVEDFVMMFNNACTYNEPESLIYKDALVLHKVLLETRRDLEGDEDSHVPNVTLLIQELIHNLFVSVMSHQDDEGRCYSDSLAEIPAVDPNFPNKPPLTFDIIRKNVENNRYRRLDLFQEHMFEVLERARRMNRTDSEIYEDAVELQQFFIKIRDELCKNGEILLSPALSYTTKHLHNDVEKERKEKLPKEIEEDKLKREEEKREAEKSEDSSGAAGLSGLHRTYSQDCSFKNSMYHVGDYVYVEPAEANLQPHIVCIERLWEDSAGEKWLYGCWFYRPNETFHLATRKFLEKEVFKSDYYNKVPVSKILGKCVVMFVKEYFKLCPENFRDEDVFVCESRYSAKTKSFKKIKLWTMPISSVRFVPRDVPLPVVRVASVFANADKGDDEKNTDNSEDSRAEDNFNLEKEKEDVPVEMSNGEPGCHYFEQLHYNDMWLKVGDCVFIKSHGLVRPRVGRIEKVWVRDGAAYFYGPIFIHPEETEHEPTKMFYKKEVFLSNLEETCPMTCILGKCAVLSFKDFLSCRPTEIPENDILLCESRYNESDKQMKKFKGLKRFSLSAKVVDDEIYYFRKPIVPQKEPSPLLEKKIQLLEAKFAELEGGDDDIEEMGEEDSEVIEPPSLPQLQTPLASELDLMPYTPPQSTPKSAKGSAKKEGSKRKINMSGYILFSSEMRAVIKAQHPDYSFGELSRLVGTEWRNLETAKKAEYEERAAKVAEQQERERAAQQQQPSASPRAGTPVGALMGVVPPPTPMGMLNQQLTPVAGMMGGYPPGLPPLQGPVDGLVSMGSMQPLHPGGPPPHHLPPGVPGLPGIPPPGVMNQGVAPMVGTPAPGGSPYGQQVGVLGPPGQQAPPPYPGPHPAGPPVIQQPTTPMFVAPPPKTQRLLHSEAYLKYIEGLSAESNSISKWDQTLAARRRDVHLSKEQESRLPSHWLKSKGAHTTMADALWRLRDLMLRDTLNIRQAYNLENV
NP40-soluble protein abundance (concentration: 0.1mM): 1.07 ± 0.048
NP40-soluble protein abundance (concentration: 0.5mM): 1.14 ± 0.078
NP40-soluble protein abundance (concentration: 1mM): 1.21 ± 0.092
NP40-soluble protein abundance (concentration: 2mM): 1.38 ± 0.11
NP40-soluble protein abundance (concentration: 4mM): 1.53 ± 0.12
NP40-soluble protein abundance (concentration: 6mM): 1.61 ± 0.16
NP40-soluble protein abundance (concentration: 8mM): 1.72 ± 0.16
NP40-soluble protein abundance (concentration: 10mM): 1.78 ± 0.18

Q5VWV2|Q8TEW0|Q8TEW0-11|Q8TEW0-2|Q8TEW0-4|Q8TEW0-5|Q8TEW0-8 (UniProt Q8TEW0)
NP40-soluble protein abundance (concentration: 0.1mM): 1.02 ± 0.11
NP40-soluble protein abundance (concentration: 0.5mM): 1.02 ± 0.084
NP40-soluble protein abundance (concentration: 1mM): 1.05 ± 0.098
NP40-soluble protein abundance (concentration: 2mM): 1.07 ± 0.089
NP40-soluble protein abundance (concentration: 4mM): 1.17 ± 0.14
NP40-soluble protein abundance (concentration: 6mM): 1.15 ± 0.14
NP40-soluble protein abundance (concentration: 8mM): 1.2 ± 0.14
NP40-soluble protein abundance (concentration: 10mM): 1.19 ± 0.1

TWF2 (UniProt Q6IBS0)
UniProt Q6IBS0, sequence (Q6IBS0 whole entry): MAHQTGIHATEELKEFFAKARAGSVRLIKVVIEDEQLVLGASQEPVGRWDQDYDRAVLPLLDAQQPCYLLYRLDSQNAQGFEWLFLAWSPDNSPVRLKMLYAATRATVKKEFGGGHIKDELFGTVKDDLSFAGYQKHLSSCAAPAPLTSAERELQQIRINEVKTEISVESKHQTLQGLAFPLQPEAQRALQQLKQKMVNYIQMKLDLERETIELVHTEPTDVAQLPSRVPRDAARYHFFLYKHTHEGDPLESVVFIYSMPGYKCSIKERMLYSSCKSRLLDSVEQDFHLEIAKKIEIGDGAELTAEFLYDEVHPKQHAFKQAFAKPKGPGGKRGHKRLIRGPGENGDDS
NP40-soluble protein abundance (concentration: 0.1mM): 1.02 ± 0.035
NP40-soluble protein abundance (concentration: 0.5mM): 1.09 ± 0.049
NP40-soluble protein abundance (concentration: 1mM): 1.02 ± 0.017
NP40-soluble protein abundance (concentration: 2mM): 1.02 ± 0.055
NP40-soluble protein abundance (concentration: 4mM): 1.03 ± 0.08
NP40-soluble protein abundance (concentration: 6mM): 1.01 ± 0.013
NP40-soluble protein abundance (concentration: 8mM): 0.95 ± 0.032
NP40-soluble protein abundance (concentration: 10mM): 0.951 ± 0.012

SNW1 (UniProt Q13573)
UniProt Q13573, sequence (Q13573 whole entry): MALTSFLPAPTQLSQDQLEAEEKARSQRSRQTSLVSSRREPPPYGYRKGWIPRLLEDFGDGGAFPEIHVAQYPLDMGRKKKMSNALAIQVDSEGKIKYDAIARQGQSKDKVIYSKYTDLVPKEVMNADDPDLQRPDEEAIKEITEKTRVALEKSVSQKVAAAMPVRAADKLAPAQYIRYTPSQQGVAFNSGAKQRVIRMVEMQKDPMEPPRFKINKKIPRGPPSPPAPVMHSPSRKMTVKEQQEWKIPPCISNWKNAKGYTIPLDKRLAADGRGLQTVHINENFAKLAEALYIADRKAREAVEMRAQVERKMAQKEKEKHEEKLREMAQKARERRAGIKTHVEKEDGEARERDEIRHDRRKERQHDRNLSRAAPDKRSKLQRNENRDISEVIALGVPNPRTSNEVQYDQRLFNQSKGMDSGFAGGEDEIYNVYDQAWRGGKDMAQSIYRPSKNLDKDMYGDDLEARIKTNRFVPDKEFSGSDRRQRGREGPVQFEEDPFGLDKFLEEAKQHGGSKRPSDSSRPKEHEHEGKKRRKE
NP40-soluble protein abundance (concentration: 0.1mM): 0.96 ± 0.049
NP40-soluble protein abundance (concentration: 0.5mM): 0.94 ± 0.064
NP40-soluble protein abundance (concentration: 1mM): 0.97 ± 0.028
NP40-soluble protein abundance (concentration: 2mM): 0.94 ± 0.071
NP40-soluble protein abundance (concentration: 4mM): 0.942 ± 0.063
NP40-soluble protein abundance (concentration: 6mM): 0.959 ± 0.041
NP40-soluble protein abundance (concentration: 8mM): 1.01 ± 0.046
NP40-soluble protein abundance (concentration: 10mM): 1.03 ± 0.051

FAM160B1 (UniProt Q5W0V3)
UniProt Q5W0V3, sequence (Q5W0V3 whole entry): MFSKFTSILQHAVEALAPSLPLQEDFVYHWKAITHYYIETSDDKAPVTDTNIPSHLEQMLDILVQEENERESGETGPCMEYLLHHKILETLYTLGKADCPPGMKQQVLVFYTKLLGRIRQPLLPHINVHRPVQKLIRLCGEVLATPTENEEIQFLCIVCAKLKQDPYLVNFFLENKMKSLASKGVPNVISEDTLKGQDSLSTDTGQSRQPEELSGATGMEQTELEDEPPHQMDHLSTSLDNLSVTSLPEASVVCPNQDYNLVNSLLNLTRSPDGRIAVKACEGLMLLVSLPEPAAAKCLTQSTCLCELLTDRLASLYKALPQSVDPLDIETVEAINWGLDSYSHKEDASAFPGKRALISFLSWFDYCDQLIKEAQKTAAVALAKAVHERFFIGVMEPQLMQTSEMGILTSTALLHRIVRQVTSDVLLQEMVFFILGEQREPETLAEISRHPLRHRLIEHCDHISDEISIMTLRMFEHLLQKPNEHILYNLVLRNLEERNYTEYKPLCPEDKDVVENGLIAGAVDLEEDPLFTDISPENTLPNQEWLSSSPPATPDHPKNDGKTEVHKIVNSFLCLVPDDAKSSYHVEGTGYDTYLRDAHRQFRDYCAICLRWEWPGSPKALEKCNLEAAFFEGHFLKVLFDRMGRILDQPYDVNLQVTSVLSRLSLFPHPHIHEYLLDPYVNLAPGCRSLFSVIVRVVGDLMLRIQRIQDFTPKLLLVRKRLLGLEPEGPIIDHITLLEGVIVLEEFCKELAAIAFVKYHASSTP
NP40-soluble protein abundance (concentration: 0.1mM): 1.03 ± 0.037
NP40-soluble protein abundance (concentration: 0.5mM): 1.03 ± 0.027
NP40-soluble protein abundance (concentration: 1mM): 0.964 ± 0.029
NP40-soluble protein abundance (concentration: 2mM): 0.959 ± 0.02
NP40-soluble protein abundance (concentration: 4mM): 0.9389 ± 0.0083
NP40-soluble protein abundance (concentration: 6mM): 0.922 ± 0.0022
NP40-soluble protein abundance (concentration: 8mM): 0.91 ± 0.033
NP40-soluble protein abundance (concentration: 10mM): 0.894 ± 0.051

UniProt Q7Z2T5
UniProt Q7Z2T5, sequence (Q7Z2T5 whole entry): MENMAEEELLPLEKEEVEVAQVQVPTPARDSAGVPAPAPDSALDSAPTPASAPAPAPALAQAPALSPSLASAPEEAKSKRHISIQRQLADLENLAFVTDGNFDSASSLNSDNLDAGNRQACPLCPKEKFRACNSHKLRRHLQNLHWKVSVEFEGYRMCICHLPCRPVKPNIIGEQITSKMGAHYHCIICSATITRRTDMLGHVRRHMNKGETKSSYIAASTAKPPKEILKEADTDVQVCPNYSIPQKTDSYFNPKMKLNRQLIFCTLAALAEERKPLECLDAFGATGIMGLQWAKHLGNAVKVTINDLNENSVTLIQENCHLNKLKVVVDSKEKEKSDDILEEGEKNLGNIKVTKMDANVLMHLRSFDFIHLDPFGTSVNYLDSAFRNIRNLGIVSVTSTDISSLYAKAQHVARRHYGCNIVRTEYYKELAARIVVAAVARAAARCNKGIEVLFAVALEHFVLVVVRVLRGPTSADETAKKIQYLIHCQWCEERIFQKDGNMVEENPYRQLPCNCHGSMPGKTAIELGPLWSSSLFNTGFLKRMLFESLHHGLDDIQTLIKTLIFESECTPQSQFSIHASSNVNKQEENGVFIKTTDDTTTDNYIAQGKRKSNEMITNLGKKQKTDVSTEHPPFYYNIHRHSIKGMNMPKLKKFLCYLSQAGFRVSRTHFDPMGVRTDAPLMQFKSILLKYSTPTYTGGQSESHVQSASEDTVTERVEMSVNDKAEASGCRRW
NP40-soluble protein abundance (concentration: 0.1mM): 1.05 ± 0.05
NP40-soluble protein abundance (concentration: 0.5mM): 1.09 ± 0.014
NP40-soluble protein abundance (concentration: 1mM): 1.08 ± 0.035
NP40-soluble protein abundance (concentration: 2mM): 1.21 ± 0.059
NP40-soluble protein abundance (concentration: 4mM): 1.32 ± 0.072
NP40-soluble protein abundance (concentration: 6mM): 1.42 ± 0.08
NP40-soluble protein abundance (concentration: 8mM): 1.44 ± 0.059
NP40-soluble protein abundance (concentration: 10mM): 1.57 ± 0.024

C15orf40 (UniProt Q8WUR7)
NP40-soluble protein abundance (concentration: 0.1mM): 1.02 ± 0.1
NP40-soluble protein abundance (concentration: 0.5mM): 1.02 ± 0.084
NP40-soluble protein abundance (concentration: 1mM): 1.03 ± 0.034
NP40-soluble protein abundance (concentration: 2mM): 1.05 ± 0.12
NP40-soluble protein abundance (concentration: 4mM): 1.04 ± 0.13
NP40-soluble protein abundance (concentration: 6mM): 1.01 ± 0.097
NP40-soluble protein abundance (concentration: 8mM): 1.11 ± 0.061
NP40-soluble protein abundance (concentration: 10mM): 1.17 ± 0.12

PPP1CA (UniProt P62136)
NP40-soluble protein abundance (concentration: 0.1mM): 0.894 ± 0.12
NP40-soluble protein abundance (concentration: 0.5mM): 0.92 ± 0.12
NP40-soluble protein abundance (concentration: 1mM): 0.861 ± 0.081
NP40-soluble protein abundance (concentration: 2mM): 0.834 ± 0.072
NP40-soluble protein abundance (concentration: 4mM): 0.855 ± 0.083
NP40-soluble protein abundance (concentration: 6mM): 0.853 ± 0.056
NP40-soluble protein abundance (concentration: 8mM): 0.837 ± 0.098
NP40-soluble protein abundance (concentration: 10mM): 0.828 ± 0.092

UniProt Q8WUF8|Q8WUF8-3
NP40-soluble protein abundance (concentration: 0.1mM): 1.03 ± 0.14
NP40-soluble protein abundance (concentration: 0.5mM): 1.03 ± 0.051
NP40-soluble protein abundance (concentration: 1mM): 0.978 ± 0.14
NP40-soluble protein abundance (concentration: 2mM): 1 ± 0.044
NP40-soluble protein abundance (concentration: 4mM): 0.966 ± 0.028
NP40-soluble protein abundance (concentration: 6mM): 1.01 ± 0.014
NP40-soluble protein abundance (concentration: 8mM): 0.959 ± 0.021
NP40-soluble protein abundance (concentration: 10mM): 0.99 ± 0.023

UniProt Q00653|Q00653-4
NP40-soluble protein abundance (concentration: 0.1mM): 0.995 ± 0.032
NP40-soluble protein abundance (concentration: 0.5mM): 0.997 ± 0.021
NP40-soluble protein abundance (concentration: 1mM): 0.959 ± 0.013
NP40-soluble protein abundance (concentration: 2mM): 0.955 ± 0.037
NP40-soluble protein abundance (concentration: 4mM): 0.96 ± 0.048
NP40-soluble protein abundance (concentration: 6mM): 0.931 ± 0.016
NP40-soluble protein abundance (concentration: 8mM): 0.966 ± 0.04
NP40-soluble protein abundance (concentration: 10mM): 0.94 ± 0.045

LARP1 (UniProt Q6PKG0)
NP40-soluble protein abundance (concentration: 0.1mM): 1.02 ± 0.039
NP40-soluble protein abundance (concentration: 0.5mM): 1.11 ± 0.06
NP40-soluble protein abundance (concentration: 1mM): 1.32 ± 0.1
NP40-soluble protein abundance (concentration: 2mM): 1.46 ± 0.11
NP40-soluble protein abundance (concentration: 4mM): 1.66 ± 0.16
NP40-soluble protein abundance (concentration: 6mM): 1.78 ± 0.17
NP40-soluble protein abundance (concentration: 8mM): 1.88 ± 0.22
NP40-soluble protein abundance (concentration: 10mM): 1.99 ± 0.22

From the supplement of paper PMC6411743
